Screening results from PubChem BioAssay.
Compounds with a hit are over-represented: about 2.4% of the library has one in this group of screens.
D2 ag-1 = HTS Assay for Allosteric Agonists of the Human D2 Dopamine Receptor: Primary Screen for Agonists; D(2) dopamine receptor (Homo sapiens), P14416; HEK293 T-REx D2 cells, calcium flux agonist mode; activation, % at 2 µM; 340,000 tested, 0.53% active; AID 485358, 2010;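 active = activation over 3 SD above normal in the single-dose calcium agonist read, cut at about 30% in these data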; note: 0% is about no effect
Target sequence (P14416 whole entry, looked up): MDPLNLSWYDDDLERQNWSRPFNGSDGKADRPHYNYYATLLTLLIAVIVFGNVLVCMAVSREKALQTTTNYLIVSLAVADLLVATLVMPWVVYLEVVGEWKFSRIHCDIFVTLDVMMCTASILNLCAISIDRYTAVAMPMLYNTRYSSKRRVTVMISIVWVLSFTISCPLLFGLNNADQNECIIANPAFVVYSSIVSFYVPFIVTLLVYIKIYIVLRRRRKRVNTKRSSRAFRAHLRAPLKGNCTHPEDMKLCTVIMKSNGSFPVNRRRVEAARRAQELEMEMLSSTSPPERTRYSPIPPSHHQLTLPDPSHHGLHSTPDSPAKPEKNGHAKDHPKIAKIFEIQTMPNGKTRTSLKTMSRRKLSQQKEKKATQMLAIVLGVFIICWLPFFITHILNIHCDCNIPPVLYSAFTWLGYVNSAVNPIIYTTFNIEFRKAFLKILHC
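Calcium-flux readout, 1 cycle/sec over 180 s following compound pin transfer, in inducible HEK293 Trex D2 cells (force-coupled); dopamine controls included. Positive calcium responses during this window marked compounds as potential agonists.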
D2 antag = HTS Assay for Allosteric Antagonists of the Human D2 Dopamine Receptor: Primary Screen for Antagonists; 340,000 tested, 2% active; inhibition, % at 10 µM; AID 485344, 2010; HEK293 TREx D2 cells, calcium flux, dopamine EC80; in the data active = inhibition above about 30%; inactive = below that, where a call was filed; note: 0% is about no effect
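Measurement of antagonist activity uses fluorescent calcium dye in inducible HEK293 T-REx D2 cells: 10 s baseline, compound addition with 180 s read, EC80 dopamine addition with a further 180 s read.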
D2 PAM-1 = Beta-Arrestin HTS for Positive Allosteric Modulators of the Human D2 Dopamine Receptor: Potentiators; D(2) dopamine receptor (Homo sapiens), P14416; DiscoveRx D2 beta-arrestin cells, luminescence, 90 min; 100% = 57 uM dopamine signal; potentiation, % (test concentration not listed); 360,000 tested, 0.23% active; in the data active = potentiation above about 50%
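D2 cells co-treated with compound plus 50 nM dopamine (EC20) for 90 min at 37 deg C to detect potentiation. Beta-arrestin recruitment was read as enzyme-fragment luminescence after 1 h at ambient temperature. Full response was set by 57 uM dopamine.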
D2 PAM-2 = HTS Assay for Positive Allosteric Modulators of the Human D2 Dopamine Receptor: Primary Screen for Potentiators | HEK293 T-REx D2, calcium flux, EC20 dopamine potentiation | potentiation, % at 10 µM | 340,000 tested, 0.34% active;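 active = potentiation over 3 SD above the plate norm, cut at about 30% in these data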; note: 0% is about no effect
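Potentiation of an EC20 dopamine calcium response is measured in a force-coupled, tetracycline-inducible Hek293 Trex D2 line. Compound-only kinetic reads over 180 s flag agonists before dopamine addition.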
D2 ag-2 = Beta-Arrestin HTS for Positive Allosteric Modulators of the Human D2 Dopamine Receptor: Agonists. DiscoveRx PathHunter D2 beta-arrestin, luminescence, 90 min; 100% = 57 uM dopamine signal. activation, % (no concentration beside the values). 360,000 tested, 0.084% active. AID 624465, 2012; in the data active = activation above about 40%
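DiscoveRx PathHunter D2 beta-arrestin cells (2,100/well) attached overnight, then compound-stimulated 90 min at 37 C in HBSS/10 mM HEPES/0.1% Tween-20 buffer; beta-galactosidase complementation read by luminescence after 1 h at ambient temperature. Dopamine 57 uM final (EC100) as control.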
Active calls of the source: *; ? = inconclusive; / = no result shown.

SMILES | D2 ag-1 | D2 antag | D2 PAM-1 | D2 PAM-2 | D2 ag-2
CCCCn1c2ccccc2c2nnc(SCC(=O)NC3=NN=C(c4ccccc4)CS3)nc21 | 0 | 70* | / | 7 | /
c1ccc(CN2CCC(Nc3ncnc4sccc34)CC2)cc1 | 1 | 77* | -13 | -19 | -4
N#CC1=C(N)C2=C(N3CCCCC3)CCCC2C1(C#N)C#N (stereo not given) | 1 | -15 | 4 | 17 | 3
CCOC(=O)N1CCC(NCCNC(=O)c2ccc(F)c(F)c2)CC1 | 20 | 59* | -23 | -16 | 2
CCSc1nnc(NC(=O)c2cnccn2)s1 | 0 | 12 | -1 | -2 | 0
Cc1oc2c(c(C)cc3oc(=O)c(CC(=O)NCCc4ccc(Cl)cc4)c(C)c32)c1C | 1 | / | / | 0 | /
Cc1ccc(CC(=O)O/N=C(\N)Cc2ccc([N+](=O)[O-])cc2)cc1 | -1 | -16 | 12 | -6 | 7
COc1ccc(F)cc1C(=O)C1CCCN(Cc2cn(C)c3ccccc23)C1 (stereo not given) | 0 | 78* | -16 | -14 | -2
O=C(Cn1c(=S)[nH]c2ccccc2c1=O)N1CCN(c2ccccc2)CC1 | 3 | 31* | -3 | 3 | -4
CCOc1ccc(S(=O)(=O)N2CC(=O)Nc3ccccc32)cc1C#N | 0 | 2 | -1 | -4 | -3
CCS(=O)(=O)c1ccc2oc(SCC(=O)NCCC3=CCCCC3)nc2c1 | -1 | 68* | -3 | -1 | -1
O=C(Nc1ccc(F)cc1)N1CCn2c(nc3ccccc32)C1 | 1 | 33* | -8 | 3 | -1
CC(=O)N1CCC(N(Cc2ccco2)C(=O)Nc2cccc(C)c2)CC1 | 0 | / | / | / | /
CCc1nc2sc3c(N4CCCCC4)ncnc3c2c2c1CCCC2 | / | / | / | 0 | /
O=[N+]([O-])c1ccc(N2CCN(CCO)CC2)cc1NCc1ccco1 | -1 | 34* | -40 | -22 | -4
CCc1nc2nc(C)c(NS(=O)(=O)c3cccs3)c(=O)n2[nH]1 | -2 | 0 | -8 | 51* | -4
O=C(NC1CCCC1)c1sc(=S)n2c1[nH]c(=O)c1ccccc12 | 4 | 9 | -14 | -3 | -1
Cc1cc(Nc2ccc(Cl)cc2)n2ncnc2n1 | 0 | -3 | -4 | 5 | -2
Cc1ccccc1Cn1ccc(NC(=O)c2nn(C)cc2[N+](=O)[O-])n1 | 2 | 31* | -7 | 9 | 2
CCOc1ccc(-c2c(C)nn3c(C)c(C(=O)NC(C)c4ccccc4)cnc23)cc1OCC (stereo not given) | 1 | / | / | -3 | /
N/C(=N\OS(=O)(=O)c1ccc(Br)cc1)c1ccncc1 | 0 | -3 | 95* | -7 | ?
Cc1ccc(NC(=O)c2cc(S(=O)(=O)N3CCCC(C)C3)cn2C)c(Br)c1 (stereo not given) | 0 | / | / | -3 | /
O=C(NC1CCN(Cc2ccccc2)CC1)c1cccc(OC(F)F)c1 | 0 | 81* | -24 | -22 | -3
CC(C)n1cnc2c(Nc3ccc(C(=O)O)cc3)nc(Cl)nc21 | 0 | -16 | 1 | 10 | -2
Cc1cc(C(C)(C)C)ccc1OC(=O)C1=CC=CN2CCS(=O)(=O)N=C12 | 1 | 40* | 1 | 7 | -5
COc1ccc(-c2cc(C(=O)O)n(Cc3ccccc3)n2)cc1 | 0 | / | / | 0 | /
CC(C)NC(=O)C1CCC(Cn2c(=O)c3sccc3n(CC(=O)NCc3ccccc3)c2=O)CC1 (stereo not given) | 0 | / | / | -5 | /
